Reference: PubChem BioAssay

test: probe aWnt5a binding to arrayed compounds – biochemical, biotinylated probe, 635/667 nm fluorescence, primary screen (AID 1113); conditions: small-molecule microarray, higher = more signal;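 further: score merges 667 nm fluorescence intensity with signal-to-noise per printed feature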

Row | Structure (SMILES) | composite z-score
1 | CCOC(=O)C[C@H]1[C@H](OC(=O)Cc2ccc3c(c2)OCO3)[C@@H](NC(=O)c2ccc(-c3ccccc3)cc2)c2cc(OCCCO)ccc2N1C(=O)c1ccccc1 | -0.113
2 | CC(c1ccccc1)C(O)C1C=CC2C(=O)NC(=O)C2N1Nc1ccccn1 (centres undefined) | -0.0478
3 | COc1ccc(C#Cc2ccc3c(c2)[C@]2(C(=O)N3)[C@H](c3ccc(O)cc3)N3[C@H](c4ccccc4)[C@H](c4ccccc4)OC(=O)[C@H]3[C@@H]2C(=O)NC[C@H](O)c2ccccc2)cc1 | 0.164
4 | O=C1O[C@H](c2ccccc2)[C@H](c2ccccc2)N2[C@H]1[C@@H](C(=O)O)[C@]1(C(=O)Nc3ccc(C#CC4(O)CCCCCC4)cc31)[C@H]2c1ccc(OCCO)cc1 | 0.0692
5 | NCCCCCCNC(=O)[C@H]1C[C@H]2C(=O)NCC(=O)N2[C@H]1c1cccc(OCCO)c1 | -0.0643
6 | C=CCOC(=O)[C@H]1[C@@H]2C(=O)O[C@@H](c3ccccc3)[C@@H](c3ccccc3)N2[C@@H](c2ccc(OCCOC(=O)[C@@H]3C[C@@H]4C(=O)NCC(=O)N4[C@@H]3c3ccc(O)cc3)cc2)[C@]12C(=O)Nc1ccccc12 | -0.0573
7 | [N-]=[N+]=Nc1ccccc1C[C@]1(C(=O)NCCN2CCOCC2)N=C(c2ccc(OCCCO)cc2)O[C@H]1c1ccccc1 | -0.103
8 | CC(C)N1C(=O)C[C@@](C(=O)NCc2ccccc2)(c2ccc([N+](=O)[O-])cc2)[C@H]1c1ccc(CO)cc1 | -0.0894
9 | O=C1OCCC/C=C\[C@H]2OC34C=CCN(Cn5nnc6ccccc65)C(=O)[C@H]3N(CCCCCO)C(=O)[C@@H]4C12 (some centres undefined) | -0.175
10 | NCCCCCNC(=O)[C@H]1C[C@H]2C(=O)NCC(=O)N2[C@H]1c1cccc(OCCO)c1 | -0.157
11 | CN1C=C(C(=O)OCCS(C)(=O)=O)C(C(=O)OCCS(C)(=O)=O)=CC(CCCO)=CC1C1CC1 (centres undefined) | -0.126
12 | COCCOC(=O)N1C(=O)[C@@]2(c3cc(C#CC4=CCCCC4)ccc31)[C@H](C(=O)NC[C@H](O)c1ccccc1)[C@H]1C(=O)O[C@H](c3ccccc3)[C@H](c3ccccc3)N1[C@@H]2c1ccc(O)cc1 | -0.163
13 | CCCCCCCCCCC(O)C1C=CC2C(=O)N(Cc3ccccc3)C(=O)C2N1n1cnnc1 (centres undefined) | 0.147
14 | Cc1ccccc1C(O)C1C=CC2C(=O)N(C)C(=O)C2N1N1CCCCC1 (centres undefined) | 0.0403
15 | CC(=O)NCCCC[C@@H]1NC(=O)[C@@H]2C[C@H](C(=O)NCCCCCCNC(=O)CS)[C@H](c3ccc(O)cc3)N2C1=O | -0.211
16 | C=CCOC(=O)[C@H]1[C@@H]2C(=O)O[C@@H](c3ccccc3)[C@@H](c3ccccc3)N2[C@@H](c2ccc(OCCOC(=O)[C@@H]3C[C@@H]4C(=O)N5CCC[C@H]5C(=O)N4[C@@H]3c3ccc(O)cc3)cc2)[C@]12C(=O)Nc1ccccc12 | -0.1
17 | C=CCC(OC(C)=O)[C@@H]1[C@@H](N(Cc2ccc(-c3ccccc3)cc2)C(=O)Cc2ccc(OC)cc2)c2cc(OCCCO)ccc2N1C(=O)c1ccc2ccccc2n1 (some centres undefined) | 0.0259
18 | COC(=O)C(CC#Cc1ccc2c(c1)[C@]1(C(=O)N2)[C@H](C(=O)NC[C@H](O)c2ccccc2)[C@H]2C(=O)O[C@H](c3ccccc3)[C@H](c3ccccc3)N2[C@@H]1c1ccc(OCCO)cc1)C(=O)OC | 0.174
19 | COc1ccc(C(O)C2C=CC3C(=O)N(c4ccccc4)C(=O)C3N2Nc2ccc([N+](=O)[O-])cc2)cc1OCc1ccccc1 (centres undefined) | 1
20 | CC(=O)NCCCC[C@@H]1NC(=O)[C@@H]2C[C@H](C(=O)NCCCCN(C)C)[C@H](c3ccc(O)cc3)N2C1=O | -0.124
21 | CC(C)C(=C=CC[C@H](O)c1cccc(OCCO)c1)C[C@H](O)COCc1ccccc1 | -0.096
22 | CC(C)C(=C=CC[C@@H](O)c1ccccc1OCCO)C[C@@H](O)c1ccccn1 | -0.0751
23 | O=C1O[C@@H](c2ccccc2)[C@@H](c2ccccc2)N2[C@@H](c3ccccc3OCCO)[C@]3(C(=O)Nc4ccc(C#CC5(O)CCCCCC5)cc43)[C@@H](C(=O)Nc3nc4ccccc4s3)[C@H]12 | -0.0495
24 | C=CCN1C(=O)[C@]2(O[C@H](CCO)[C@@H]([Si](C)(C)c3ccc(OC)cc3)[C@@H]2C)c2cc(NC(=O)[C@H](C)O)ccc21 | -0.0799

test: probe aShh binding to arrayed compounds – biochemical, biotinylated probe, 635/667 nm fluorescence, primary screen (AID 1114); conditions: small-molecule microarray, higher = more signal;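 further: probe is biotin-labelled aShh protein from a stem cell growth factor screen; measures binding of labelled protein to compounds printed on the slide; score merges feature fluorescence at 667 nm with signal-to-noise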

Row | Structure (SMILES) | composite z-score
25 | CCCN1C(=O)[C@@]2(CCC(=O)OC(C)(C)C)N=C(c3ccc(OCCCO)cc3)O[C@H]2c2ccccc21 | -0.0866
26 | O=C(O)[C@H]1C[C@H]2C(=O)NCC(=O)N2[C@H]1c1ccc(O)cc1 | -0.214
27 | CC(C)c1ccc(NN2C(C(O)c3ccc(N(C)C)cc3)C=CC3C(=O)N(c4ccccc4)C(=O)C32)cc1 (centres undefined) | 0.13
28 | CCC[C@@H]1C=C(C(=O)O)[C@H](c2ccc(C)cc2)N1S(=O)(=O)c1ccc(C)cc1 | 0.0815
29 | CC(C)c1ccc(NN2C(C(O)c3c(F)cccc3Cl)C=CC3C(=O)N(c4ccccc4)C(=O)C32)cc1 (centres undefined) | 1.38
30 | CC(C)=CCCC(C)=CC(O)C1C=CC2C(=O)N(c3ccccc3)C(=O)C2N1Nc1ccccc1 (centres undefined) | 0.393
31 | COCC1=C2[C@@H](CCc3ccccc3)OB(O)C[C@@H]2[C@@H]2C(=O)N(Cc3ccccc3)C(=O)[C@@H]2C1 | -0.214
32 | COC(=O)[C@@]1(Cc2ccc(OC)cc2)[C@H]2c3cc(C(=O)N4CCCC4)n(CCc4c[nH]c5cc(F)ccc45)c3C[C@H]2CN1C(=O)c1ccccc1 | 0.265
33 | CC(C)N1CC=CC23O[C@@H]4C=CCOC(=O)[C@@H]4[C@H]2C(=O)N(CCO)[C@@H]3C1=O (some centres undefined) | -0.11
34 | COC(=O)C(CC#Cc1ccc2c(c1)[C@]1(C(=O)N2)[C@H](c2ccc(OCCO)cc2)N2[C@H](c3ccccc3)[C@H](c3ccccc3)OC(=O)[C@H]2[C@@H]1C(=O)NC[C@H](O)c1ccccc1)C(=O)OC | 0.356
35 | CC(C)NC(=O)[C@@]1(Cc2ccccc2I)c2ccccc2C(=O)N(Cc2ccccc2)[C@H]1c1ccc(CO)cc1 | -0.0503
36 | CCOC(=O)C[C@H]1[C@H](OC(=O)Cc2ccc3c(c2)OCO3)[C@@H](NC(=O)c2ccc(-c3ccccc3)cc2)c2cc(OCCCO)ccc2N1C(=O)c1ccccc1 | 0.0483
37 | CC(c1ccccc1)C(O)C1C=CC2C(=O)NC(=O)C2N1Nc1ccccn1 (centres undefined) | -0.138
38 | COc1ccc(C#Cc2ccc3c(c2)[C@]2(C(=O)N3)[C@H](c3ccc(O)cc3)N3[C@H](c4ccccc4)[C@H](c4ccccc4)OC(=O)[C@H]3[C@@H]2C(=O)NC[C@H](O)c2ccccc2)cc1 | -0.138
39 | O=C1O[C@H](c2ccccc2)[C@H](c2ccccc2)N2[C@H]1[C@@H](C(=O)O)[C@]1(C(=O)Nc3ccc(C#CC4(O)CCCCCC4)cc31)[C@H]2c1ccc(OCCO)cc1 | 0.0048
40 | NCCCCCCNC(=O)[C@H]1C[C@H]2C(=O)NCC(=O)N2[C@H]1c1cccc(OCCO)c1 | 0.199
41 | C=CCOC(=O)[C@H]1[C@@H]2C(=O)O[C@@H](c3ccccc3)[C@@H](c3ccccc3)N2[C@@H](c2ccc(OCCOC(=O)[C@@H]3C[C@@H]4C(=O)NCC(=O)N4[C@@H]3c3ccc(O)cc3)cc2)[C@]12C(=O)Nc1ccccc12 | -0.0192
42 | [N-]=[N+]=Nc1ccccc1C[C@]1(C(=O)NCCN2CCOCC2)N=C(c2ccc(OCCCO)cc2)O[C@H]1c1ccccc1 | 0.123

Row | Structure (SMILES) | composite z-score
43 | CC(C)N1C(=O)C[C@@](C(=O)NCc2ccccc2)(c2ccc([N+](=O)[O-])cc2)[C@H]1c1ccc(CO)cc1 | -0.13
44 | O=C1OCCC/C=C\[C@H]2OC34C=CCN(Cn5nnc6ccccc65)C(=O)[C@H]3N(CCCCCO)C(=O)[C@@H]4C12 (some centres undefined) | -0.0035
45 | NCCCCCNC(=O)[C@H]1C[C@H]2C(=O)NCC(=O)N2[C@H]1c1cccc(OCCO)c1 | 0.158
46 | CN1C=C(C(=O)OCCS(C)(=O)=O)C(C(=O)OCCS(C)(=O)=O)=CC(CCCO)=CC1C1CC1 (centres undefined) | 0.0434
47 | COCCOC(=O)N1C(=O)[C@@]2(c3cc(C#CC4=CCCCC4)ccc31)[C@H](C(=O)NC[C@H](O)c1ccccc1)[C@H]1C(=O)O[C@H](c3ccccc3)[C@H](c3ccccc3)N1[C@@H]2c1ccc(O)cc1 | -0.0055
48 | CCCCCCCCCCC(O)C1C=CC2C(=O)N(Cc3ccccc3)C(=O)C2N1n1cnnc1 (centres undefined) | 0.251
49 | Cc1ccccc1C(O)C1C=CC2C(=O)N(C)C(=O)C2N1N1CCCCC1 (centres undefined) | 0.254
50 | CC(=O)NCCCC[C@@H]1NC(=O)[C@@H]2C[C@H](C(=O)NCCCCCCNC(=O)CS)[C@H](c3ccc(O)cc3)N2C1=O | -0.0643
51 | C=CCOC(=O)[C@H]1[C@@H]2C(=O)O[C@@H](c3ccccc3)[C@@H](c3ccccc3)N2[C@@H](c2ccc(OCCOC(=O)[C@@H]3C[C@@H]4C(=O)N5CCC[C@H]5C(=O)N4[C@@H]3c3ccc(O)cc3)cc2)[C@]12C(=O)Nc1ccccc12 | 0.0121
52 | C=CCC(OC(C)=O)[C@@H]1[C@@H](N(Cc2ccc(-c3ccccc3)cc2)C(=O)Cc2ccc(OC)cc2)c2cc(OCCCO)ccc2N1C(=O)c1ccc2ccccc2n1 (some centres undefined) | -0.0553
53 | COC(=O)C(CC#Cc1ccc2c(c1)[C@]1(C(=O)N2)[C@H](C(=O)NC[C@H](O)c2ccccc2)[C@H]2C(=O)O[C@H](c3ccccc3)[C@H](c3ccccc3)N2[C@@H]1c1ccc(OCCO)cc1)C(=O)OC | 0.986
54 | COc1ccc(C(O)C2C=CC3C(=O)N(c4ccccc4)C(=O)C3N2Nc2ccc([N+](=O)[O-])cc2)cc1OCc1ccccc1 (centres undefined) | 0.504
55 | CC(=O)NCCCC[C@@H]1NC(=O)[C@@H]2C[C@H](C(=O)NCCCCN(C)C)[C@H](c3ccc(O)cc3)N2C1=O | -0.214
56 | CC(C)C(=C=CC[C@H](O)c1cccc(OCCO)c1)C[C@H](O)COCc1ccccc1 | 0.0062
57 | CC(C)C(=C=CC[C@@H](O)c1ccccc1OCCO)C[C@@H](O)c1ccccn1 | -0.0553
58 | O=C1O[C@@H](c2ccccc2)[C@@H](c2ccccc2)N2[C@@H](c3ccccc3OCCO)[C@]3(C(=O)Nc4ccc(C#CC5(O)CCCCCC5)cc43)[C@@H](C(=O)Nc3nc4ccccc4s3)[C@H]12 | -0.0685
59 | C=CCN1C(=O)[C@]2(O[C@H](CCO)[C@@H]([Si](C)(C)c3ccc(OC)cc3)[C@@H]2C)c2cc(NC(=O)[C@H](C)O)ccc21 | 0.13
